MEKK3 PB1 HTS = modulators (inhibitors or enhancers) of MEK5 binding to human MEKK3 PB1 domain. bead-based flow cytometry, Alexa488-MEK5 binding to MEKK3; actives lie on both sides; 0 = blocked by unlabeled MEK5, 100 = vehicle. actives 1.4% (n = 290,000). Q99759. binding response (% of control), % at 10 µM;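 active = binding response more than 3 SD above or below the average of its plate-row segment, actives on both sides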;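 also: Alexa488 bead fluorescence after subtracting the streptavidin-only scavenger bead signal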
SUMO Mot1 rescue = inhibitors of SUMOylation pathway: yeast Mot1-301 growth rescue; S. cerevisiae Mot1-301 growth rescue, ATP luminescence, 38.5C; percent above DMSO median, 100 means doubled; growth rescue, % at 18.8 µM; actives 1% (n = 320,000); AID 2716;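 active = every valid replicate shows activation above 250% relative to neutral control wells; inactive = the rest, any valid replicate at or below 250%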
MEKK2wt PB1 HTS = raises or lowers MEK5 binding to wildtype human MEKK2 PB1 domain; Q9Y2U5; bead flow cytometry, Alexa488-MEK5 binding to MEKK2 WT; actives lie on both sides; binding response (% of control), % at 10 µM; actives 1.1% (n = 290,000); in the data active = binding response below about 67% or above about 130%
CHT inh = inhibitors of human choline transporter CHT. Q9GZV3. CHT-expressing cells, membrane potential dye, choline response; hits give low values. B-score at 10 µM. actives 0.86% (n = 310,000). AID 488975;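 active = B-score over 3 SD under the library average, and starting fluorescence ratio not unusually high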;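 also: choline stimulus applied at its EC90 after an EC20 pre-addition; B-score computed on integrated fluorescence ratio after choline addition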
Target sequence (Q9GZV3 whole entry, looked up): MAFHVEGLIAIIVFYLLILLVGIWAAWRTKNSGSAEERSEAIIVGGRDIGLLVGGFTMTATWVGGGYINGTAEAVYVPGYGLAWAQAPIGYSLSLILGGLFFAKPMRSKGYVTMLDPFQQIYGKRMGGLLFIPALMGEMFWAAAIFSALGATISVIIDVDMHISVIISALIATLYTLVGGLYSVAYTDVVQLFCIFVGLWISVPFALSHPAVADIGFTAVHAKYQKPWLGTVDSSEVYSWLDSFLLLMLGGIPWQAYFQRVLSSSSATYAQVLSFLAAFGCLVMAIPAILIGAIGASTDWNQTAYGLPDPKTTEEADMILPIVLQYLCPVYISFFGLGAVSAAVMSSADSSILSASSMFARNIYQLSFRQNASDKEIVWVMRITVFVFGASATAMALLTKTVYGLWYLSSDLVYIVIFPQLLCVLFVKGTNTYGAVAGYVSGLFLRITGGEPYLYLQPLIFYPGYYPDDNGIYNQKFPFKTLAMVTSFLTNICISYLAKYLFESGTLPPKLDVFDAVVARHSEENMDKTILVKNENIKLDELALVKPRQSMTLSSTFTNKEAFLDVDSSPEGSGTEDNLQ
CHT allo act = allosteric activators of human choline transporter CHT; actives 0.49% (n = 310,000); B-score at 10 µM; Q9GZV3; CHT-expressing cells, membrane potential dye, choline EC20; hits give high values; LV-AA mutant CHT in HEK293 cells;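 active = initial fluorescence not abnormally high and integrated response B-score, plate-corrected, over 3 SD above library mean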
MEKK2mut PB1 HTS = signal of MEK5 binding to mutant human MEKK2 PB1 domain; actives 0.35% (n = 290,000); AID 1530; bead flow cytometry, Alexa488-MEK5 binding to MEKK2 mutant; percent response, % at 10 µM; in the data active = percent response above about 24%, passing the limit was not always enough
Yeast Mot1 SUMO = SUMO pathway inhibitors in yeast Mot1-301 growth | shares compounds with SUMO Mot1 rescue | S. cerevisiae Mot1-301 galactose growth, ATP luminescence, 24 h; -100 = growth of slx-deleted rescue strain | growth activity, percent, % at 42 µM | 2,300 tested, under 10 active | AID 493004;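 active = Signal drops as the depositor expects, and the fitted half-maximal dose is no more than ten times the top valid tested dose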;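 also: more negative values mean stronger growth rescue toward the control strain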
Of the large screens only hits and unclear results are named; the others gave an inactive call (follow-up assays come after a bar, where shown). The list is not random: actives were taken first. Their share in the collection is about 4.1%.

NC(=O)CC(NC(=O)c1ccc(Cl)cc1)C(=O)NCCc1ccc(S(N)(=O)=O)cc1 (stereo not drawn)	none
Cc1cc(C(F)F)n2ncc(C(=O)NCCc3ccccc3Cl)c2n1	none
N#C/C(=C\Nc1ccc2c(c1)OCCO2)c1nc2ccccc2[nH]1	SUMO Mot1 rescue 935 | Yeast Mot1 SUMO inactive
N#Cc1cc(N2CCCCC2)c([N+](=O)[O-])cc1C#N	none
CCOc1ccc(N(Cc2cc3cc(C)ccc3[nH]c2=O)S(=O)(=O)c2ccccc2)cc1	none
O=C(Nc1ccc(Cl)cc1)N1CCC(c2nc(-c3ccc(F)cc3)no2)CC1	SUMO Mot1 rescue active | Yeast Mot1 SUMO inactive
OCCc1c[nH]c2cc(F)ccc12	SUMO Mot1 rescue 566 | Yeast Mot1 SUMO inactive
Cc1cc(NC(=O)/C=C/c2ccco2)ccc1NC(=O)c1ccccc1	SUMO Mot1 rescue 432 | Yeast Mot1 SUMO inactive
CCCCOc1ccc(C(O)C(CN2CCOCC2)c2ccccc2)cc1 (stereo not drawn)	SUMO Mot1 rescue 787 | Yeast Mot1 SUMO inactive
O=C(Oc1ccccc1N1C(=O)C2CC=CCC2C1=O)c1ccc(Br)cc1 (stereo not drawn)	SUMO Mot1 rescue 549 | Yeast Mot1 SUMO inactive
Cc1cc(O)c(/C=N/Nc2cccc(Cl)c2)c(=O)o1	SUMO Mot1 rescue 416 | Yeast Mot1 SUMO inactive
Cc1ccc(S(=O)(=O)N2[C@@H](c3ccccc3F)C(C(=O)O)=CC[C@H]2c2ccc3c(c2)OCO3)cc1	SUMO Mot1 rescue 497 (no result: MEKK3 PB1 HTS, MEKK2wt PB1 HTS, MEKK2mut PB1 HTS) | Yeast Mot1 SUMO inactive
Cc1c(C(=O)N/N=C/c2cccnc2)sc(N)c1C#N	none
CCOc1cc(/C=N/NC(=O)C(=O)N/N=C/c2ccc(O)c(OCC)c2)ccc1O	SUMO Mot1 rescue 768 | Yeast Mot1 SUMO inactive
CCOC(=O)N1CCN(CC(O)COc2ccccc2C(C)C)CC1 (stereo not drawn)	none
O=C(O)Cc1sc(Nc2ccccc2)nc1-c1cccs1	SUMO Mot1 rescue 415 | Yeast Mot1 SUMO inactive
COc1ccc(N=C2SC(CC(=O)Nc3ccccc3)C(=O)N2Cc2ccccn2)cc1 (stereo not drawn)	none
CC(C)OP(=O)(OC(C)C)C(Nc1ccc([N+](=O)[O-])cc1)c1cccc([N+](=O)[O-])c1 (stereo not drawn)	none
CCOC(=O)c1ccccc1NC(=O)Cc1ccc(S(=O)(=O)N2CCCC2)s1	none (no result: MEKK3 PB1 HTS, MEKK2wt PB1 HTS, CHT inh, CHT allo act, MEKK2mut PB1 HTS)
O=C(CN1CCN(Cc2ccc(Cl)cc2)CC1)N/N=C/c1ccncc1	SUMO Mot1 rescue 374 | Yeast Mot1 SUMO inactive
O=C(Cc1ccc(Cl)c(Cl)c1)Nc1ccc(S(=O)(=O)Nc2ncccn2)cc1	none
COc1ccc(NC(=O)c2cc(C)no2)cc1Cl	SUMO Mot1 rescue 432 | Yeast Mot1 SUMO inactive
COc1ccc(/C(=C/Nc2cccc(Br)c2)C(C)=O)cc1OC	none
Cc1ccc(CNC(=O)C2CCN(S(=O)(=O)c3cccnc3)CC2)cc1	none
Cc1ccc(S(=O)(=O)NCCS(=O)(=O)N2CCN(c3ccc(F)cc3)CC2)cc1	SUMO Mot1 rescue 543 (no result: MEKK3 PB1 HTS, MEKK2wt PB1 HTS, MEKK2mut PB1 HTS) | Yeast Mot1 SUMO inactive
Cc1ccc(C)c(NC(=O)Cc2csc(-c3ccccc3)n2)c1	none
Cc1cc(C)cc(-n2ncc3c2CCCC3NC(=O)c2cc(C)[nH]n2)c1 (stereo not drawn)	SUMO Mot1 rescue 641 | Yeast Mot1 SUMO inactive
COc1ccccc1OCCNC(=O)C(CCSC)NS(=O)(=O)c1ccccc1F (stereo not drawn)	none (no result: MEKK3 PB1 HTS, MEKK2wt PB1 HTS, MEKK2mut PB1 HTS)
Clc1ccc(-c2nnnn2-c2ccc(Cl)cc2)cc1	none
COc1cc(NC(=S)N2CCN(C(=O)C3CCCO3)CC2)c(OC)cc1Cl (stereo not drawn)	SUMO Mot1 rescue 370 | Yeast Mot1 SUMO inactive
CCOC(=O)NNC(=O)NCCCCCCNC(=O)NNC(=O)OCC	none
CCN(CC)CCCNc1nc2ccccc2c2nc(-c3ccncc3)nn12	none
COc1ccc(OC)c(N(CC(=O)N2CCCC2)S(=O)(=O)c2ccccc2)c1	SUMO Mot1 rescue 469 | Yeast Mot1 SUMO inactive
Cc1onc(-c2ccccc2)c1C(=O)N/N=C/C=C/c1ccccc1	SUMO Mot1 rescue 382 | Yeast Mot1 SUMO inactive
CCOC(=O)NC(=O)C(=CNc1ccc(C)cc1)C(=O)NC(=O)OCC	none
Cc1c(C(=O)N2CCN(CCc3ccccc3)CC2)oc2ccccc12	SUMO Mot1 rescue 707 | Yeast Mot1 SUMO inactive
CN(C)CCCn1c(N)c(C#N)c2nc3ccccc3nc21	none
Cc1cc(C)cc(NC(=O)CSc2nc(=O)n(CCCN3CCOCC3)c3c2CCCC3)c1	none (no result: MEKK3 PB1 HTS, MEKK2wt PB1 HTS, MEKK2mut PB1 HTS)
O=C(CSc1nc2ncccc2[nH]1)NC1CCCCC1	SUMO Mot1 rescue 929 | Yeast Mot1 SUMO inactive
CCN(CC)S(=O)(=O)c1ccc(NS(=O)(=O)c2ccc3oc(=O)[nH]c3c2)cc1	none
CC1CC(C)(C)NC(=S)N1CC(=O)NCc1ccc(F)cc1 (stereo not drawn)	SUMO Mot1 rescue 835 | Yeast Mot1 SUMO inactive
Cc1cc(NC(=O)CCC(=O)N(CC(=O)NCC2CCCO2)c2ccc(C)c(C)c2)no1 (stereo not drawn)	none
COCCn1c(SCC(=O)N2CCCC2)nnc1-c1ccoc1C	SUMO Mot1 rescue active | Yeast Mot1 SUMO inactive
Cc1cc(C)n2c(SCC(C)C)nnc2n1	SUMO Mot1 rescue 770 | Yeast Mot1 SUMO inactive
CC(=O)CCn1cnc([N+](=O)[O-])n1	none
CSc1nnnn1-c1c(C)cccc1C	none
N#Cc1ccc(NC(=O)CCc2nc3ccccc3s2)cc1	none
COc1ccc(NC2CC(=O)N(C(C)C)C2=O)cc1 (stereo not drawn)	SUMO Mot1 rescue 507 | Yeast Mot1 SUMO inactive
COC(=O)[C@H](CC(C)C)NS(=O)(=O)N[C@@H](CC(C)C)C(=O)OC	none (no result: MEKK3 PB1 HTS, MEKK2wt PB1 HTS, CHT inh, CHT allo act, MEKK2mut PB1 HTS)
NS(=O)(=O)c1ccc(CCNC(=O)/C=C/c2ccccc2[N+](=O)[O-])cc1	none
CN(C)CCCN(Cc1ccccc1)C(=S)Nc1ccc(F)c(Cl)c1	SUMO Mot1 rescue 608 | Yeast Mot1 SUMO inactive
COc1ccc(CNC(=O)c2ccc(N3CCC4(CC3)CC(c3ccc(Cl)cc3)=NO4)c(NC(=O)Cc3ccc(F)cc3)c2)cc1	none (no result: MEKK3 PB1 HTS, MEKK2wt PB1 HTS, CHT inh, CHT allo act, MEKK2mut PB1 HTS)
CCCCn1c2c(c(=O)n(C)c1=O)C(c1ccc(OC)cc1)N1CCCCCC1=N2 (stereo not drawn)	SUMO Mot1 rescue active | Yeast Mot1 SUMO inactive
CCOC(=O)c1ccc(NC(=O)c2c(NC(=O)CCC(=O)O)sc3c2CCCCC3)cc1	SUMO Mot1 rescue 631 | Yeast Mot1 SUMO inactive
Cc1ccccc1NC(=O)c1ccccc1NC(=O)c1ccco1	SUMO Mot1 rescue 402 | Yeast Mot1 SUMO inactive
CCC(Cc1ccccc1)NC(=O)C1CCN(c2nn3c(=O)cc(C)nc3s2)CC1 (stereo not drawn)	SUMO Mot1 rescue 408 | Yeast Mot1 SUMO inactive
CC1CCC(C(C)C)C(OC(=O)COC(=O)c2cccn2C)C1 (stereo not drawn)	SUMO Mot1 rescue 377 | Yeast Mot1 SUMO inactive
CCCc1cnc(N2CCN(C(=O)c3ccc(OC)cc3)CC2)nc1	none
Cc1nn2c(NCCCN3CCOCC3)c3c(nc2c1-c1ccccc1)CCC3	none
CCCOC(=O)c1c(-c2ccc(OC)cc2)oc2ccc(-c3ccc(OC)nc3)cc12	SUMO Mot1 rescue 633 | Yeast Mot1 SUMO inactive
Cc1cccc(OCCN2CSC(=S)N(C)C2)c1	SUMO Mot1 rescue 372 | Yeast Mot1 SUMO inactive
